MITF primary – inhibitors of human MITF | O75030 | AlphaScreen MITF homodimerization, bead proximity signal | inhibition, % at 2.6 µM | actives 0.91% (n = 650,000) | AID 1259374; in the data active = inhibition above about 50%;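 also: 0% = vehicle wells with protein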
TEAD-YAP inh – TEAD-YAP interaction inhibition; inhibition, % at 9.12 µM; HEK-TIYL cells, TEAD-Gal4/YAP UAS-luciferase luminescence; actives 1.4% (n = 640,000); in the data active = inhibition above about 32%;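 also: 0% = median of test compound wells and 100% = reference inhibitor wells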
GPR151 activ – human GPR151 activation; PathHunter beta-arrestin GPR151 cells, luminescence; activation, % at 11.2 µM; actives 1% (n = 650,000); in the data active = activation above about 4.9%;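 also: 0% = median of compound wells and 100% = cells with positive control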
Target sequence (Q8TDV0 whole entry, looked up): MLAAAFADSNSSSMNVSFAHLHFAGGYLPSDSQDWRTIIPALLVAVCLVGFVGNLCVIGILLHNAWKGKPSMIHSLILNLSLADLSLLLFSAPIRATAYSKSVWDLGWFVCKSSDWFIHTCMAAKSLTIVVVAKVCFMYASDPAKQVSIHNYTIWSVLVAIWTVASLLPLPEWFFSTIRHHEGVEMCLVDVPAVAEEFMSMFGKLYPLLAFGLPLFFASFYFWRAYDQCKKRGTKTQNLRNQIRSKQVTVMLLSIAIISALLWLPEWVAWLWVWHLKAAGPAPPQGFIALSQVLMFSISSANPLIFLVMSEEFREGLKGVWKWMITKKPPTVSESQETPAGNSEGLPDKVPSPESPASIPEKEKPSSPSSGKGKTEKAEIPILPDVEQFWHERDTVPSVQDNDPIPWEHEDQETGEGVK
FBW7 act – activators of human E3 ligase FBW7; AlphaScreen FBW7–phospho-cyclin E peptide binding, activator screen; actives 0.13% (n = 650,000); normalized activity (activation), % at 26.1 µM; AID 1259310; in the data active = normalized activity above about 1.9%;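 also: purified mutant Fbw7 with reduced substrate affinity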
* marks the source's active call; other numbers are inactive results; / = no result given; ! = not active in a repeat. Shown are actives, neighbours in structure and some others; about 3.4% of the full set was active somewhere.

SMILES	MITF primary	TEAD-YAP inh	GPR151 activ	FBW7 act
Cc1ccc(CN2CCN(c3nncc(-c4ccccc4C)n3)CC2=O)cc1	10	-1	-2	0
CC1CCCCN1C(=O)CSc1nnc(-c2ccc(O)cc2)o1 (centres undefined)	-6	49*	-1	0
COc1ccc(O)c(/C=N/NC(=O)CNc2cccc(C)c2)c1	-2	8	0	0
O=C(CSCc1c(Cl)cccc1Cl)N1CCOCC1	-9	-9	-1	0
COC(=O)c1sc(NC(=O)c2ccccc2Cl)c(C#N)c1C	-9	1	0	0
Cc1nc2sc3c(c2c2nnc(SCC(=O)NC(C)(C)C)n12)CCC(C)C3 (centres undefined)	1	3	-1	0
COc1ccc(C)cc1NC(=O)CCSCCC(=O)Nc1cc(C)ccc1OC	1	33*	1	0
Fc1ccc(C2Nc3ccc(Br)cc3C(c3ccccc3)O2)cc1 (centres undefined)	-6	0	2	0
CC(=O)c1c(C)[nH]c(C(=O)CN2C(=O)c3ccccc3S2(=O)=O)c1C	16	41*	-1	0
NC(=S)NNc1cccc2cccnc12	74*!	2	0	0
CC(=O)NC(c1ccc2c(c1)OCO2)c1cc([N+](=O)[O-])c2cccnc2c1O (centres undefined)	68*	-3	0	-1
Cc1ccc(N=C2NC(=O)/C(=C/c3ccco3)S2)cc1C	33	-8	0	0
CC(C)Oc1ccc(C(=O)NCc2ccccc2)cc1	12	-22	-1	2.5*
CNC1=C(N2CCCCC2)C(=O)c2ccccc2C1=O	13	94*	-3	1
CCN(CC)S(=O)(=O)c1nnc(NC(=O)COc2ccc(F)cc2)s1	-8	-4	-1	1
CC(C)n1cnc2c(Nc3ccccc3)nc(-c3ccc(C(=O)NC4CC4)cc3)nc21	-20	32*	-1	0
C=CCc1ccccc1OCCOCCNCCOC	10	12	-1	0
COc1cc(Nc2nc(Nc3cnccn3)nc3nc[nH]c23)cc(OC)c1OC	1	34*	2	4.5*
CN(C)C(=O)C(=O)Nc1ccc(Cl)c(C(=O)N2CCC(Oc3ccc(F)cc3)CC2)c1	8	47*	0	0
COc1cc(/C(C)=N/N=C(N)N)cc(OC)c1OC	6	-2	1	0
O=C(C1CC12CCN(Cc1ccc3c(c1)OCO3)CC2)N1CCN(Cc2ccccn2)CC1 (centres undefined)	10	5	1	0
CC(C)n1cnc2c(NCc3nc4ccccc4[nH]3)nc(-c3ccc(C(=O)NC4CC4)cc3)nc21	18	78*	-1	0
CCc1c(C)sc(NC(=O)C2C3C=CC(C3)C2C(=O)O)c1C(=O)OC(C)C (centres undefined)	-4	64*	1	0
CC1CCc2nc(N)c(C#N)c(-c3cccnc3)c2C1 (centres undefined)	19	50*	0	1.9*
Cc1ccc(CCC(=O)Nc2ncc(Cc3ccccc3F)s2)o1	9	51*	0	0
SMILES	MITF primary	TEAD-YAP inh	GPR151 activ	FBW7 act
O=C(/C=C/Nc1ccc(F)cc1Br)c1ccccc1	6	86*	-4	0
CCC(=O)Nc1nc(-c2cccc(Br)c2)cs1	-18	-35	0	0
CC(C)N(CCC#N)S(=O)(=O)c1cccc2nsnc12	-4	7	-1	0
C=CCOc1ccc(C=C2C(=O)N(C)C(=S)N(C)C2=O)cc1OC	67*	0	0	0
O=C(CN1CCCC1)Nc1ccc(-c2nc3cc(NC(=O)CN4CCCC4)ccc3o2)cc1	-3	36*	0	0
CC1=C(C#N)C(c2ccccc2Cl)C2=C(CC(c3ccccc3)CC2=O)N1 (centres undefined)	1	33*	-1	0
O=[N+]([O-])c1ccc(OS(=O)(=O)c2ccc3ccccc3c2)c2ncccc12	2	48*	1	-2
O=[N+]([O-])c1c(N2CCCC2)cc(Cl)c2nonc12	-2	33*	-2	0

Compound activity from PubChem.
